Screening data (PubChem BioAssay)
Cycloheximide cs = Cycloheximide Counterscreen for Small Molecule Inhibitors of Shiga Toxin; cell reporter, cycloheximide protein synthesis inhibition counterscreen; max response, %; 300,000 compounds, 12% hits; AID 2314, 2010; in the data active = max response mostly above about 13%, no sharp cut-off; inactive = mostly below about 14%; note: read at 38.3 µM for the half of the compounds with a filed dose
Pf growth 96h = Primary qHTS for delayed death inhibitors of the malarial parasite plastid, 96 hour incubation; P. falciparum luciferase reporter growth, 96 h; Potency, µM (top dose mostly 28.7 µM), usual class: inhibitors; 320,000 compounds, 6.9% hits; AID 504834, 2011
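Two parasite generations (96 h, 37 C, 5% CO2) of compound exposure in infected erythrocytes (0.05% parasitemia, 2% hematocrit). Luciferase-reporter P. falciparum; decreased luminescence indicates inhibited growth, aimed at apicoplast-acting delayed death.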
NS1 function inh = qHTS Assay for Inhibitors of Influenza NS1 Protein Function | Potency, µM (doses to about 46.1 µM) | 270,000 compounds, 0.4% hits; calls by dose curve; note: actives are rising curves; nearly all actives have a fitted effect of over 50% in size
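In this qHTS, NS1 from influenza A is expressed in budding yeast, where it slows growth. Cells are switched from glucose to 2% galactose medium (pH 6.0, -URA), treated with compound, and growth recovery is read at OD600.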
Pf growth 48h = Primary qHTS for delayed death inhibitors of the malarial parasite plastid, 48 hour incubation; P. falciparum luciferase growth in erythrocytes, 48 h; Potency, µM (doses to about 28.7 µM), hits mostly inhibitors; 310,000 compounds, 5.9% hits
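Luminescence readout; reporter = integrated firefly luciferase in P. falciparum. RBC culture at 2% hematocrit, 0.1% parasitemia final, 37 C/5% CO2; decreased signal taken as growth inhibition.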
Shiga toxin inh = A qHTS for Small Molecule Inhibitors of Shiga Toxin; Vero cells, Shiga toxin protein synthesis inhibition reporter; inhibition, % at 38.7 µM; 290,000 compounds, 9.2% hits; AID 2315, 2010; in the data active = inhibition mostly above about 28%, no sharp cut-off; inactive = mostly below about 43%
Sm TGR inh = qHTS Assay for the Inhibitors of Schistosoma Mansoni Peroxiredoxins; Schistosoma mansoni thioredoxin glutathione reductase (TGR), Q962Y6; purified TGR, DTNB reduction, TNB absorbance 405 nm; Potency, µM (doses to about 114 µM), most hits filed as inhibitors; 360,000 compounds, 3% hits; AID 485364, 2010; note: nearly all actives have a fitted effect of over 60% in size
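TGR 20 nM + NADPH 100 uM (dispensed conc.), cpd preinc 15 min RT; start with NADPH (500 uM addition) then DTNB (15 mM addition). Kinetic TNB absorbance, 405 nm filter. Four-parameter Hill fit across titration.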
Hits are given with their value; i = inactive; ? = inconclusive; nt = not tested or not shown. Sampled rows, rich in hits. Any-hit rate of the full collection: about 21%. Unless noted, calls come from the whole dose curve; as a rule, active = well fitted curve in the direction sought with a large enough effect; inconclusive = small, poorly fitted or top-dose-only effect, or another doubt; inactive = no such curve, though single readings can be large; an effect the other way counts as inactive or inconclusive.

SMILES	Cycloheximide cs	Pf growth 96h	NS1 function inh	Pf growth 48h	Shiga toxin inh	Sm TGR inh
COc1ccc(-c2noc(-c3ccc(N4CCC(C)CC4)c([N+](=O)[O-])c3)n2)cc1OC	nt	nt	nt	nt	nt	i
CCn1c(COc2ccc(OC)cc2)nc2ccccc21	50	4.7µM	i	i	80	i
Cc1occc1C(=O)Nc1sccc1C(N)=O	38	i	i	i	i	i
COc1ccc(-c2c(C)c3cc(O)ccc3oc2=O)cc1	18	?	i	?	i	i
CN(CC(=O)Nc1ccc(F)cc1)C(=O)Cc1ccsc1	nt	i	nt	?	nt	i
Cc1ccccc1NC(=S)N(Cc1ccccc1)Cc1cccnc1	i	i	i	?	i	i
Cc1cccnc1NC(=O)c1ccc2c(c1)OCO2	nt	i	nt	i	nt	i
COc1ccc(N2CCN(C(=O)COC(=O)CCOc3ccc(C)cc3)CC2)cc1	nt	i	nt	i	nt	i
CCCCN(C)CCCNC(=O)CCn1nc(-c2ccccc2)ccc1=O	i	0.12µM	i	i	i	i
O=C(C1=C[C@@H](c2ccc(Br)cc2)C[C@@H](OCc2ccc(CO)cc2)O1)N1CCN(Cc2ccccc2)CC1	i	12µM	i	?	i	25µM
CCCCCCCC(=O)N/N=C(\C)c1ccc(N)cc1	i	i	nt	i	i	i
CSc1cccc(NC(=S)N2CCCN(Cc3ccccc3F)C2)c1	i	i	nt	?	i	i
O=c1c2ccccc2nc(SCc2nc3ccccc3s2)n1CCCO	46.4	i	i	i	137.4	i
CCOc1ccccc1CNC(=O)CCCn1c(=O)c2cccn2c2ccc(F)cc21	nt	nt	nt	nt	nt	i
O=c1ccc2c(OCCCCOc3ccccc3)c3ccoc3cc2o1	i	nt	nt	nt	i	nt
CCOc1cc(/C=N/Nc2cccc(C(=O)O)c2)ccc1OCC(=O)N1CCCCC1	69.8	i	i	i	125.9	i
O=C(NCCc1ccccc1)c1cnc2ccccc2n1	32.1	?	i	i	105.6	i
CC1CN(C(=O)CCC(=O)NCCc2ccccc2)c2ccccc2O1 (centres undefined)	25	?	i	i	35	i
CCCCNS(=O)(=O)c1ccc2nc(-c3cccnc3)cc(C(=O)NCCCOC(C)C)c2c1	nt	nt	nt	nt	nt	i
NC(=O)CS(=O)C(c1ccccc1)c1ccccc1 (centres undefined)	i	6.01µM	nt	i	i	?
O=C(NCCCN1CCOCC1)c1cc(Cl)ccc1OCc1ccccc1	i	i	i	?	i	i
COc1ccc(/C=C(\C#N)c2nc3ccccc3[nH]2)cc1O	19.1	i	i	i	28.9	i
CC(C)c1cc(C(=O)NCc2ccc(F)cc2)no1	nt	nt	nt	nt	nt	i
Cc1ccc(C(=O)N2c3ccccc3CC2C)o1 (centres undefined)	39.3	3.7µM	i	i	92.1	i
Cc1ccc(NC(=O)Cn2cccc2)c(C)c1	i	13.1µM	i	nt	i	i
SMILES	Cycloheximide cs	Pf growth 96h	NS1 function inh	Pf growth 48h	Shiga toxin inh	Sm TGR inh
CCN1CCCC1CNC(=O)C1CCN(Cc2nc(-c3cccc(Br)c3)oc2C)CC1 (centres undefined)	i	?	i	6.57µM	i	i
CCOc1ccc(CCNC(=O)COC(=O)c2nn(C)c(=O)c3ccccc23)cc1OCC	nt	i	nt	2.9µM	nt	i
Cc1ccc(-c2nn(-c3ccccc3)cc2/C=C/C(=O)O)o1	13.9	i	i	i	i	31.6µM
COc1ccc(C)cc1NC(=O)c1cc2ccccc2cc1OCC(=O)NCc1ccco1	29.7	?	?	nt	i	i
CCOC(=O)c1ccc(NC(=S)N2CCCC(C)C2)cc1 (centres undefined)	13.0	?	i	i	62.1	i
C=CCn1c(C)c(/C=C/c2cc[n+](C)cc2)c2ccccc21	i	i	i	0.74µM	nt	i
O=C(CC(c1ccco1)S(=O)(=O)c1ccccc1)c1ccccc1 (centres undefined)	41.6	i	nt	i	110.0	?
COc1ccc(/C(C)=N/NC(=O)CNC(=O)c2ccncc2)c(OC)c1	i	i	i	i	i	i
NC(=O)CSc1ccc(-c2ccc(F)cc2)nn1	i	i	nt	i	i	i
COc1ccc(C(=O)Nc2cccnc2Sc2ccc(Cl)cc2)cc1	27.2	i	i	?	46.7	i
COc1ccc(C2(O)CCN(C(=O)c3ccc4c(c3)OCO4)CC2)cc1	i	?	i	i	i	i
COc1cccc(F)c1C(C[N+](=O)[O-])c1c(N)n(C)c(=O)n(C)c1=O (centres undefined)	i	13µM	i	?	i	i
O=C(C1=C(O)C(=O)N(c2nc3ccc(Cl)cc3s2)C1c1ccco1)c1ccco1 (centres undefined)	nt	i	nt	?	nt	?
Cc1ccc(-n2cc(C(=O)Oc3cccc(C)c3)c3ccccc3c2=O)cc1	nt	nt	nt	nt	nt	i
Cc1cc(OCC(=O)Nc2ccncc2)c(C)cc1Br	i	nt	i	i	i	i
O=C(c1cc(-c2ccccc2)on1)N1CCCc2ccccc21	50	i	i	?	61	i
Cc1csc(=NC(=O)c2ccccc2)n1Cc1ccco1	i	i	i	i	i	i
N#C/C(=C\c1ccc(F)cc1)c1nc(-c2ccc(-c3ccccc3)cc2)cs1	nt	nt	nt	nt	nt	i
CC(=O)NC(=S)Nc1ccc2oc(=O)ccc2c1	i	i	i	i	i	i
Cc1nn(-c2ccccc2)c2c1C(c1ccc([N+](=O)[O-])cc1)C(C#N)=C(N)O2 (centres undefined)	i	i	i	i	i	i
CSC1=NSC2=NC(=O)/C(=C\c3cccs3)C(=N)N12	42	i	i	i	42	i
CCSc1ccc(-c2ccco2)nn1	48	i	nt	i	85	13µM
COc1ccc(N=C2SC(CC(=O)Nc3ccccc3)C(=O)N2CCN2CCOCC2)cc1 (centres undefined)	i	i	nt	i	i	i
COc1ccc(NC(=O)CCC(=O)N/N=C/c2ccc([N+](=O)[O-])s2)cc1	i	?	i	7.4µM	i	?
COC(=O)c1c(C)noc1-c1ccc(Cl)cc1	i	i	i	i	i	i
O=C(NCCSc1c(-c2ccc(F)cc2)[nH]c2ccccc12)c1ccc(S(=O)(=O)N2CCOCC2)cc1	nt	nt	nt	nt	nt	i
